From PubChem
PAFAH1B2 FP inh = blocks human PAF acetylhydrolase 1b catalytic subunit 2; P68402; recombinant PAFAH1B2, FP-rhodamine activity probe, fluorescence polarization; inhibition, % at 3.39 µM; 1.2% of 340,000 active; AID 492953;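 active = inhibition above the mean of all tested compounds plus 3 SD, cut at about 24% in these data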
pPAFAH FP inh = inhibitors of human plasma PAF acetylhydrolase (pPAFAH) | 1.5% of 330,000 active | recombinant pPAFAH, FP-rhodamine probe fluorescence polarization | inhibition, % at 3.39 µM;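 active = inhibition above the mean inhibition across the screen plus 3 SD, cut at about 25% in these data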;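 note: inhibitors block binding of the rhodamine activity-based probe so polarization drops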
PAFAH2 FP inh = inhibitors of human PAFAH2; inhibition, % at 3.39 µM; Q99487; 0.99% of 340,000 active; recombinant PAFAH2, FP-rhodamine activity probe, fluorescence polarization;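 active = inhibition above the mean over all tested compounds plus 3 SD, cut at about 30% in these data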;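 note: inhibitors block probe labeling of enzyme so polarization drops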
PAFAH1B3 inh = blocks human PAF acetylhydrolase 1B catalytic subunit 3. Q15102. recombinant PAFAH1B3, FP-rhodamine probe, fluorescence polarization. inhibition, % at 3.39 µM. 0.28% of 340,000 active. AID 492972;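 active = inhibition above the screen-wide average of all tested compounds plus 3 SD, cut at about 25% in these data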
Target sequence (Q15102 whole entry, looked up): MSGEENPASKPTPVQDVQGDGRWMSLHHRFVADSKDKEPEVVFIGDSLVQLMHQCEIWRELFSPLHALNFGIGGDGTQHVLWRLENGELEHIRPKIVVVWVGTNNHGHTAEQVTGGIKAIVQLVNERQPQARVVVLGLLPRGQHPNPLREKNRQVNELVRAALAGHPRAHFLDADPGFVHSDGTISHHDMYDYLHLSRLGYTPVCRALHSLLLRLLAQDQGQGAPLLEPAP
PME-1 primary = blocks human protein phosphatase methylesterase 1; Q9Y570; recombinant PME-1, FP-Rh probe fluorescence polarization; inhibition, % at 5.9 µM; 0.53% of 320,000 active; AID 2130;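 active = inhibition above the campaign mean of all compounds plus 3 SD, cut at about 26% in these data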;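 note: competitive labeling of PME-1 active site by serine hydrolase directed probe; inhibitors block probe labeling so polarization falls and inhibition rises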
Target sequence (Q9Y570 whole entry, looked up): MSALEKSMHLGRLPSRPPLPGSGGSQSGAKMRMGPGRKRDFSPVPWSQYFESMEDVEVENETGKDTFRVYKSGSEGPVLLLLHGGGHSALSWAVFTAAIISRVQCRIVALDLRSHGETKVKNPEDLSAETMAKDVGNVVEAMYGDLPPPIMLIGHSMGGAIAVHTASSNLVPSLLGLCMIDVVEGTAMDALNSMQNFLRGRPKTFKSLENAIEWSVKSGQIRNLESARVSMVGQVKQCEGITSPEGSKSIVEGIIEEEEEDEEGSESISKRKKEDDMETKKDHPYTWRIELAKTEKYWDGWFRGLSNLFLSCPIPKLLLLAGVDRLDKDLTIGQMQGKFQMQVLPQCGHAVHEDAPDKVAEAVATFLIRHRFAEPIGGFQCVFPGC
Fam108B counter = Fam108B inhibition, counter-screen for RBBP9 inhibitors; recombinant Fam108B, FP-Rh probe fluorescence polarization; inhibition, % at 9.51 µM; 0.33% of 300,000 active; AID 1947;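 active = inhibition above the screen mean inhibition plus 3 SD, computed separately per campaign, cut at about 18% in these data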;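 note: inhibitors lower polarization as less probe binds the enzyme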
PAFAH2 confirm = confirmation of human PAFAH2 inhibitors. shares compounds with PAFAH2 FP inh. recombinant PAFAH2, FP-rhodamine activity probe, fluorescence polarization. inhibition, % at 3.39 µM. 65% of 2,300 active;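 active = mean inhibition over three repeats above a set limit taken from the earlier primary screen, cut at about 30% in these data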;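 note: inhibitor blocks binding of rhodamine activity probe so polarization falls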
Numbers stand for hits; 0 = inactive; - = no result given. Shown are actives, neighbours in structure and some others; about 2.8% of the full set was active somewhere.

SMILES	PAFAH1B2 FP inh	pPAFAH FP inh	PAFAH2 FP inh	PAFAH1B3 inh	PME-1 primary	Fam108B counter	PAFAH2 confirm
CCOc1cc(/C=N/n2cnnc2)ccc1OCC(=O)Nc1ccccc1OC	0	0	0	0	0	0	-
COc1cc(C)ccc1OCC(=O)OCC(=O)NCC1CCCCC1	0	0	0	0	-	-	-
CC(NC(=O)COC(=O)c1ccc(N2CCCC2=O)cc1)c1ccc(F)cc1 (centres undefined)	0	0	77.5	0	-	-	67.7
COc1ccc(/C=C/C(=O)OCC(=O)NC2CCCC2)cc1	0	0	83.5	0	0	-	85.9
Cc1cc(NC(=O)CSc2ncnc3sccc23)no1	0	0	0	0	0	0	-
O=C(Nc1ccc(C(=O)N2CCCC2)cc1)C1CCCCC1	0	-	0	0	-	-	-
O=C(COC(=O)c1ccc(CO)cc1)Nc1ccc(OC(F)F)cc1	0	0	82	0	0	0	74
COc1ccccc1/C=C/C(=O)OCC(=O)N1c2ccccc2CC1C (centres undefined)	0	0	33.9	0	0	-	0
O=C(COC(=O)c1ccco1)NNC(=O)c1ccc(Cl)cc1	0	0	0	0	-	-	-
Cc1nn(-c2ccccc2)c2sc(C(=O)O)cc12	0	0	0	0	0	0	-
CC(=O)Nc1cc(C(=O)OCC(=O)c2ccc(Cl)cc2Cl)ccc1C	0	0	34.5	0	0	0	0
O=C1OC(c2ccccc2)Sc2ccccc21 (centres undefined)	0	-	80.8	0	-	-	85.3
Cc1cc(C)c(-c2cc(NC(=O)COC(=O)c3ccc(CO)cc3)n(-c3ccccc3)n2)cc1C	0	0	32	0	0	0	0
Cc1ccc(C(=O)OCC(=O)NC(C)c2ccccc2)cc1C (centres undefined)	0	0	74.7	0	-	-	62.6
O=C(COC(=O)c1cccs1)NCCc1ccc(F)cc1	0	-	55.3	0	-	-	49.0
CCOc1ncccc1C(=O)Nc1ccc2c(c1)OCO2	0	0	0	0	0	0	-
COc1cc(CNCCc2ccc(S(N)(=O)=O)cc2)ccc1OCc1ccc(Cl)cc1	0	0	0	0	0	0	-
O=C(CSc1n[nH]c(-c2cccs2)n1)NCCc1ccccc1	0	0	0	0	0	0	-
C#CC1(O)CCC2C3CCc4cc(O)cc(C)c4C3CCC21C (centres undefined)	0	-	0	0	-	-	-
CN(C)c1ccc(C(=O)OCC(=O)N2CCCC2)cc1	0	0	0	0	0	0	-
CC1=NN2C(=N)/C(=C\c3ccc(SCc4ccccc4)o3)C(=O)N=C2S1	0	0	32.4	0	0	0	32.9
CN(CC(=O)Nc1ccccc1C(F)(F)F)C(=O)c1ccc(-c2ccc(Cl)cc2)o1	0	0	0	0	0	0	-
CSCCC(NC(=O)c1ccccc1Cl)C(=O)NCCc1ccccn1 (centres undefined)	0	0	0	0	-	-	-
CC(C)C(=O)Nc1c2c(nn1-c1ccc(F)cc1)CS(=O)(=O)C2	0	0	0	0	0	0	-
CCOc1ccc(NC(=O)COC(=O)c2ccc3c(c2)OCCO3)cc1	0	0	59.6	0	0	-	54.3
SMILES	PAFAH1B2 FP inh	pPAFAH FP inh	PAFAH2 FP inh	PAFAH1B3 inh	PME-1 primary	Fam108B counter	PAFAH2 confirm
COc1ccc(S(=O)(=O)Nc2ccc(C)cc2)cc1OC	0	0	0	0	0	0	-
CCN(CC(=O)Nc1c(F)cccc1F)C(=O)c1cc(C)oc1C	0	0	0	0	0	0	-
COc1ccc(CCNC(=O)CCOc2cc(C)ccc2C)cc1OC	0	-	0	0	-	-	-
Cc1noc(C)c1COc1ccc(C(=O)OCC(=O)NCc2ccccc2Cl)cc1	0	0	76.3	0	0	0	74.4
CCC(=O)Nc1ccc(C(=O)OCc2ccc(Cl)c(Cl)c2)cc1	0	0	36.1	0	0	0	46.8
COc1ccc(CC(=O)OCC(=O)NC2CCCCCC2)cc1OC	0	-	0	0	-	-	-
COc1ccccc1Nc1ccc(Nc2ccccc2OC)nn1	0	0	0	0	0	0	-
CC1CCCC(C)N1/N=C/c1ccc(N(C)C)cc1 (centres undefined)	0	0	38.5	0	0	0	0
CCC(CO)Nc1ncnc2c1cnn2-c1ccc(Cl)cc1 (centres undefined)	0	0	0	0	0	0	-
O=C(COC(=O)COc1cccc(C(F)(F)F)c1)NC1CCCC1	0	0	0	0	0	0	-
CCC(C(=O)NCc1cccs1)n1nc(C)n2c(cc3occc32)c1=O (centres undefined)	0	0	0	0	0	0	-
COCCNC(=S)N=Nc1c(O)[nH]c2c(C)cc(C)cc12	0	0	0	0	0	0	-
COc1cccc(/C=C/C(=O)OCC(=O)NCCC2=CCCCC2)c1	0	0	46.5	0	0	0	31.3
NC(=O)Nc1ccc(C(=O)OCC(=O)N2CCc3ccccc3C2)cc1	0	0	53.7	0	0	-	47.5
COCCCOc1cc(NCc2ccccc2)c2ncn(C(C)C)c2c1	0	0	0	0	-	-	-
O=C(COC(=O)c1ccc2c(c1)OCCO2)NCCc1ccc(F)cc1	0	0	67.9	0	-	-	53.9
O=C(Nc1ncccc1O)c1ccc2c(c1)OCCO2	0	0	0	0	0	0	-
Cc1nc(NC(=O)COC(=O)C2CC2C)c(Cl)cc1Cl (centres undefined)	0	0	33.7	0	-	-	0
COc1cc(/C=N/NC(=O)C(Cc2c[nH]c3ccccc23)NC(=O)OCC(C)C)cc([N+](=O)[O-])c1OCc1ccccc1 (centres undefined)	0	0	0	0	0	0	-
O=C(OCc1nnc(-c2ccccc2Br)o1)c1ccco1	0	0	53.0	0	-	-	49.6
CSc1ccc(/C=C/C(=O)OCC(=O)NC2CC2)cc1	0	0	56.7	0	0	-	48.0
COc1ccc(Cl)cc1/C=C/c1ccc2cccc(O)c2n1	0	0	0	0	0	0	-
C=CCOc1ccc(/C=C/C(=O)OCC(=O)NC2CCCCCCC2)cc1	0	0	66.5	0	0	0	72.2
CC(=O)c1c(C)[nH]c(C(=O)OCC(=O)N2CCc3ccccc3C2)c1C	0	0	29.8	0	0	-	0
Cc1c(Cl)ccc2c1NC(=O)[C@]21N[C@@H](CCC(N)=O)[C@H]2C(=O)N(c3ccc(F)cc3)C(=O)[C@H]21	0	0	0	0	0	0	-
COc1cc(/C=C/C(=O)OCC(=O)N2CC(=O)Nc3ccccc32)ccc1O	0	0	0	0	0	0	-
CC(NC(=O)COC(=O)/C=C/c1cccc(C(F)(F)F)c1)c1ccccc1 (centres undefined)	0	0	0	0	0	0	-
COc1ccc(CNC(=O)c2ccc(N3CCCC3=O)cc2)cc1	0	0	0	0	0	0	-
Cc1c(C(=O)OCC(=O)Nc2ccc3c(c2)OCO3)cccc1[N+](=O)[O-]	0	0	72.0	0	0	0	64.5
